# Measured values from the supplement of paper PMC8728848.
# Many of the other results were omitted from the sample, so the strongest signals are more common in it than they were.
# B1: Clec39 (Caenorhabditis elegans) (protein)
# chain: MTSFYDNSSSSSKPVPLKTSRAQKIQILIFDNWKLILYGAISTLILVLAIMFSTLFFALPAANCDENSEPTKYYTTNAEITTTITTTNQKTTSTASSHLTTISSSATQIYSESSSSSTSQSTFTQSPPEISTTTIAPSDFSCQHGFTLVNNKCWKLVTSNQARPDADKICNGYGGATLFSIKSEQDNRAMIHFVKGQDIDFLWSGLLCSAGEPISCIWDIENGSTANYSNFADGFPNIVYGNCVYFITSGDEAGQWGNEQCGQVMNFVCELPATFQGKDGCKNNYEKSCYLRFDLNLTVPQAQNFCLEKCANLVSIHSANEVRFIMTIYDFIGEILIGALAPAQDFIYWLDGTPANYNNLKFFYNSTCVHMTVAPGMQNVGKWFTRFCTETGKFLCKRSIKNSCT
# Tests used:
# Assay in all cases: glycan array binding signal (z-score within array); higher = stronger binding
# Details in all cases: glycan notation: IUPAC condensed, linker removed
# [1] = target: GlcNAc(b1-3)Gal(b1-4)GlcNAc(b1-3)Gal(b1-4)GlcNAc(b1-3)Gal(b1-4)GlcNAc(b1-2)Man(a1-3)[GlcNAc(b1-3)Gal(b1-4)GlcNAc(b1-3)Gal(b1-4)GlcNAc(b1-3)Gal(b1-4)GlcNAc(b1-2)Man(a1-6)]Man(b1-4)GlcNAc(b1-4)GlcNAc
# Procedure, shortened: (§1)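 Glycan array data were curated from 3228 arrays in the Consortium for Functional Glycomics database and kept only where the protein sequence was available. Glycan names were converted to IUPAC-condensed notation, and columns mapping to the same glycan were averaged. The binding signal is a within-array Z-score, averaged across arrays of the same protein sequence at different concentrations or buffers and across linkers. Negative Z-scores can be read as non-binding.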
# [2] = target: GlcNAc(b1-3)[GlcNAc(b1-4)][GlcNAc(b1-6)]GlcNAc
# Procedure, shortened: as §1
# [3] = target: Kdn(a2-6)Gal(b1-4)GlcNAc
# Procedure, shortened: as §1
# [4] = target: Man(a1-2)Man(a1-3)[Man(a1-2)Man(a1-6)]Man
# Procedure, shortened: as §1
# [5] = target: Man(a1-2)Man(a1-3)[Man(a1-2)Man(a1-6)]Man(a1-6)[Man(a1-2)Man(a1-2)Man(a1-3)]Man
# Procedure, shortened: as §1
# [6] = target: Man(a1-3)[Man(a1-6)]Man
# Procedure, shortened: as §1
# [7] = target: Neu5Ac(a2-3)Gal(b1-3)GlcNAc(b1-2)[Neu5Ac(a2-3)Gal(b1-3)GlcNAc(b1-4)]Man(a1-6)[Neu5Ac(a2-3)Gal(b1-3)GlcNAc(b1-2)Man(a1-3)]Man(b1-4)GlcNAc(b1-4)GlcNAc
# Procedure, shortened: as §1
# [8] = target: Neu5Ac(a2-3)Gal(b1-3)GlcNAc(b1-3)Gal(b1-3)GlcNAc
# Procedure, shortened: as §1
# [9] = target: Neu5Ac(a2-3)Gal(b1-4)GlcNAc(b1-2)Man(a1-3)[GlcNAc(b1-4)][Neu5Ac(a2-3)Gal(b1-4)GlcNAc(b1-2)Man(a1-6)]Man(b1-4)GlcNAc(b1-4)GlcNAc
# Procedure, shortened: as §1
# [10] = target: Neu5Ac(a2-3)Gal(b1-4)GlcNAc(b1-2)Man(a1-3)[Neu5Ac(a2-6)Gal(b1-4)GlcNAc(b1-2)Man(a1-6)]Man(b1-4)GlcNAc(b1-4)GlcNAc
# Procedure, shortened: as §1
# [11] = target: Neu5Ac(a2-3)Gal(b1-4)GlcNAc(b1-3)Gal(b1-4)GlcNAc(b1-3)[Neu5Ac(a2-3)Gal(b1-4)GlcNAc(b1-3)Gal(b1-4)GlcNAc(b1-6)]GalNAc
# Procedure, shortened: as §1
# [12] = target: Neu5Ac(a2-3)Gal(b1-4)[Fuc(a1-3)]GlcNAc(b1-3)GalNAc
# Procedure, shortened: as §1
# [13] = target: Neu5Ac(a2-3)Gal6S(b1-4)[Fuc(a1-3)]GlcNAc
# Procedure, shortened: as §1
# [14] = target: Neu5Ac(a2-6)Gal(b1-4)GlcNAc
# Procedure, shortened: as §1
# [15] = target: Neu5Ac(a2-6)Gal(b1-4)GlcNAc(b1-2)Man(a1-3)[Gal(b1-4)GlcNAc(b1-2)Man(a1-6)]Man(b1-4)GlcNAc(b1-4)GlcNAc
# Procedure, shortened: as §1
# [16] = target: Neu5Ac(a2-6)Gal(b1-4)GlcNAc(b1-2)Man(a1-3)[GlcNAc(b1-2)Man(a1-6)]Man(b1-4)GlcNAc(b1-4)GlcNAc
# Procedure, shortened: as §1
# [17] = target: Neu5Ac(a2-6)Gal(b1-4)GlcNAc(b1-2)Man(a1-3)[Neu5Ac(a2-3)Gal(b1-4)GlcNAc(b1-2)Man(a1-6)]Man(b1-4)GlcNAc(b1-4)GlcNAc
# Procedure, shortened: as §1
# [18] = target: Neu5Ac(a2-6)Gal(b1-4)GlcNAc(b1-6)GalNAc
# Procedure, shortened: as §1
# [19] = target: Neu5Ac(a2-8)Neu5Ac(a2-3)Gal(b1-3)GalNAc(b1-4)[Neu5Ac(a2-8)Neu5Ac(a2-3)]Gal(b1-4)Glc
# Procedure, shortened: as §1
# [20] = target: Neu5Ac(a2-8)Neu5Ac(a2-8)Neu5Ac(a2-3)[Gal(b1-3)GalNAc(b1-4)]Gal(b1-4)Glc
# Procedure, shortened: as §1
# [21] = target: Neu5Ac(b2-6)Gal(b1-4)GlcNAc
# Procedure, shortened: as §1
# [22] = target: Neu5Gc(a2-3)Gal(b1-3)[Fuc(a1-4)]GlcNAc
# Procedure, shortened: as §1
binder,measurement,setting,value
B1,glycan array binding signal (z-score),[1],-0.221
same,glycan array binding signal (z-score),[2],0.102
same,glycan array binding signal (z-score),[3],0.204
same,glycan array binding signal (z-score),[4],-0.005
same,glycan array binding signal (z-score),[5],0.088
same,glycan array binding signal (z-score),[6],0.047
same,glycan array binding signal (z-score),[7],0.47
same,glycan array binding signal (z-score),[8],-0.142
same,glycan array binding signal (z-score),[9],1.43
same,glycan array binding signal (z-score),[10],2.22
same,glycan array binding signal (z-score),[11],-0.101
same,glycan array binding signal (z-score),[12],4.34
same,glycan array binding signal (z-score),[13],-1.24
same,glycan array binding signal (z-score),[14],-1.22
same,glycan array binding signal (z-score),[15],0.815
same,glycan array binding signal (z-score),[16],0.613
same,glycan array binding signal (z-score),[17],-0.493
same,glycan array binding signal (z-score),[18],-0.055
same,glycan array binding signal (z-score),[19],1.4
same,glycan array binding signal (z-score),[20],0.076
same,glycan array binding signal (z-score),[21],-0.632
same,glycan array binding signal (z-score),[22],1.01
